Cruzain noTriton: inhibitors of Trypanosoma cruzi cruzain without detergent; purified cruzain, Z-FR-AMC fluorescence, no detergent; Potency, µM, inactives show max response, negative = inhibition, usual class: inhibitors; 200,000 compounds, 2.3% hits;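 further: plate controls were enzyme without inhibitor for no effect and buffer without enzyme for full effect; nearly all actives have a fitted effect of over 40% in size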
Target sequence (P25779 123-467 limits assumed): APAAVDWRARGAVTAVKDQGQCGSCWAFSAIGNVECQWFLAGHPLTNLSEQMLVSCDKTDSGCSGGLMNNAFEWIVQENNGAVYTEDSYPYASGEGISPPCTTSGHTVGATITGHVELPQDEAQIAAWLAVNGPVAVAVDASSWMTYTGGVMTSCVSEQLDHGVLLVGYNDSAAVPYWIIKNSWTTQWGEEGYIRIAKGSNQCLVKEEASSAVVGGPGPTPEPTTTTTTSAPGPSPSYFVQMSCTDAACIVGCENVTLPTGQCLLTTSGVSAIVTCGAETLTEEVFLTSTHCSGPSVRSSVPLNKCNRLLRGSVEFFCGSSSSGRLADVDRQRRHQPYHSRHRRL
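Purified cruzain at 1.5 nM, pre-incubated 15 min with compound at room temperature in 100 mM sodium acetate pH 5.5, 5 mM DTT, 0.00005% Triton X-100. Reaction started with 2 uM Z-FR-AMC; AMC fluorescence increase over 60 s gives rate.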
Cruzain Triton: cruzain (T. cruzi) inhibition with detergent. P25779. AID 1478. 200,000 compounds, 0.43% hits. purified cruzain, Z-FR-AMC fluorescence, 0.01% Triton. Potency, µM, without a hit: max response, negative = inhibition, usual class: inhibitors;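 further: plate controls were neutral wells for no effect and buffer without enzyme for full effect; nearly all actives have a fitted effect of over 40% in size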
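In this qHTS format, compounds are incubated with 1.5 nM cruzain for 15 min at room temperature before 2 uM Z-FR-AMC is added. Release of AMC is followed at 360/450 nm, and progress is taken as the 60 s fluorescence difference.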
* = called active by the depositor; ? = inconclusive; ! = not confirmed by another sample. A selection: hits, their analogues and other compounds. The true share with any hit is near 2.5%. The call rests on the fitted dose curve; in most records, active means well fitted curve in the direction sought with a large enough effect; inconclusive means small, poorly fitted or top-dose-only effect, or another doubt; inactive means no such curve, though single readings can be large; an effect the other way counts as inactive or inconclusive. Potency means the concentration at half of the fitted maximal effect.

SMILES | Cruzain noTriton | Cruzain Triton
CCCc1nnc2n1N=C(c1ccc(OC)c(OC)c1)CS2 | 9.3% | -4.8%
Fc1ccccc1COc1ccc(/C=N/NC(=S)NCc2ccccc2)cc1 | 6.31µM* | -0.9%
Cc1c(NC(=O)Nc2cccc(C(F)(F)F)c2)sc2nc3n(c(=O)c12)CCC(C)CC3 (centres undefined) | -11.7% | 0.0%
COc1cccc(Cn2c(=O)c(-c3cccs3)nc3cnc(N4CCNCC4)nc32)c1 | ? | -10.9%
COc1cc(C2Nc3cccc4cccc(c34)N2)cc(OC)c1O | -21.9% | -12.5%
CS(=O)(=O)c1ccc(Sc2nc3ccccc3s2)c([N+](=O)[O-])c1 | -21.2% | -3.8%
Cc1cccc(N2C(=O)CS(=O)(=O)C23C(=O)N(Cc2c(F)cccc2Cl)c2ccccc23)c1 (centres undefined) | 3.16µM* | -4.2%
CC(C)c1ccc(-c2noc(SCC(=O)N3CCCCC3)n2)cc1 | 10.6% | 0.1%
Cc1nc(-c2ccc(C)c(N3CCN(C(=O)Nc4cccc(Cl)c4C)CC3)c2)no1 | 9.3% | -2.5%
CCN(CCCNC(=O)c1cc2cc3ccc(OC)cc3nc2s1)c1cccc(C)c1 | ? | -11.4%
O=C1NC(=S)N/C1=C\c1cccc([N+](=O)[O-])c1 | ? | -3.1%
O=C(CCCCn1c(=O)c2ccccc2n(Cc2cccc(Cl)c2)c1=O)NCc1ccc2c(c1)OCO2 | 5.3% | -4.7%
COc1cccc(CS(=O)(=O)c2nnnn2-c2ccc(F)cc2Br)c1 | -0.3% | 2.3%
N[C@H](C(=O)O)[C@@H]1[C@@H](C(=O)O)C1(F)F | 4.6% | 3.0%
O=C(Nc1nccs1)c1cc2c(s1)-c1ccccc1OC2 | ? | -7.2%
CC(=O)c1ccc(NC(=O)Nc2nnc(N3CCCC(C)C3)s2)cc1 (centres undefined) | -9.1% | -2.4%
COc1ccc(C2=Nc3cccc4cccc(c34)N2)cc1 | 3.16µM* | -3.5%
CCC(O)c1nc2ccccc2n1CCOc1cc(C)cc(C)c1 (centres undefined) | ? | -8.5%
CC(=O)OC[C@@]12C(=O)[C@@H](O)[C@@H](C)[C@]3(C[C@@H](c4ccoc4)O[C@@H]3OC(C)=O)[C@H]1CCC[C@]21CO1 | -7.0% | 3.2%
COc1ccc2[nH]c(=O)c(CN(Cc3cccs3)C(=S)Nc3cccc(C)c3)cc2c1 | ? | -3.0%
S=c1[nH]cc(-c2ccccc2)n1-c1cccc(Cl)c1 | -12.1% | -3.0%
O=C(CN1CCc2ccccc21)Nc1ccc2c(c1)OCO2 | 12.6µM* | -1.8%
Cc1c(C)c2cc(Cl)c(O)c(CN(C)C)c2oc1=O | ? | 31.6µM*
Nc1nc(SCc2ccccc2Cl)nc2nc3c(cc12)CCCC3 | 3.7% | -14.9%
CCOc1ccc(S(=O)(=O)N2CCN(c3ccc(C)cc3C)CC2)c2ccccc12 | 3.16µM* | -1.0%
SMILES | Cruzain noTriton | Cruzain Triton
Nc1cccc(-c2nc3ccc(N)cc3s2)c1 | -1.3% | -21.7%
c1cncc(-c2cc(-n3ccnc3)ncn2)c1 | 9.5% | 1.9%
COc1ccc(C(=O)N2CCC3(CC2)CN(CC(C)C)C3)cc1 | 2.2% | -3.5%
CCOC(=O)c1[nH]c(C)c(CCC(=O)Nc2ccc(C)cc2Cl)c1C | ? | 1.9%
O=C(NCc1ccc(F)cc1)c1cc2c(s1)-c1ccccc1SC2 | ? | -12.2%
COC(=O)c1ccc2c(=O)[nH]c(CN3c4ccccc4CC3C)nc2c1 (centres undefined) | ? | -1.9%
O=C1NCCCc2c1oc1cc(Br)c(O)c(Br)c21 | -9.9% | -1.1%
Cc1ccccc1-c1nc(NC(=O)CSc2ncnc3sc4c(c23)CCCC4)ns1 | 8.8% | -1.0%
CN(C)c1ccc(NC(=O)CSc2nc3ccccc3c(=O)n2C2CCCCC2)cc1 | 12.6µM* | -0.6%
CCOc1ccccc1CNC(=O)c1cnc2sc(N3CCCCCC3)nn2c1=O | ? | -1.6%
CCN=C(NCC)SC1CC(=O)N(c2ccc(OC)cc2)C1=O (centres undefined) | 0.9% | 2.1%
COc1ccccc1Nc1nc(-c2sc(NC(=O)C(C)(C)C)nc2C)cs1 | -3.9% | -2.3%
N/C(=N\N=C\c1ccnc2ccccc12)SC1CC(=O)N(c2ccc(Br)cc2)C1=O (centres undefined) | 10µM* | -20.1%
COCCn1c(=O)c(C)nc2cnc(Oc3cccc(Cl)c3)nc21 | 18.8% | -3.3%
CCOC(=O)c1sc2ccccc2c1S(=O)(=O)Nc1ccc(OC)c(Cl)c1 | -11.5% | -7.7%
Cc1ccc(NC(=O)Cn2c(-c3nonc3N)nc3ccccc32)cc1C | 3.98µM* | 7.08µM*
Cc1cc2oc(=O)cc(CSc3nnc(-c4cccs4)o3)c2cc1C(C)C | 12.6µM* | -6.3%
O=C(Cc1cn2ccsc2n1)Nc1cccc2cnccc12 | 12.6µM* | ?
COc1ccc(CCNC(=O)C(C)n2nc(C)c3sc4ccccc4c3c2=O)cc1OC (centres undefined) | 31.6µM* | -4.8%
COC(=O)c1c(NC(=O)CS(=O)(=O)c2ccc(C)cc2)sc2c1CCCCC2 | 2.51µM* | -8.3%
COc1cccc(Cn2cnc3c2c(=O)n(C)c(=O)n3C)c1 | 5.1% | 2.1%
CCCCCCN(C(=O)CCCCCN1C(=O)NC(c2ccc(-c3ccccc3)cc2)C(C(=O)OCc2ccccc2)=C1C)C(C(=O)NCCCC)c1ccc(OCC(=O)O)c(C(=O)O)c1 (centres undefined) | 1.2% | ?
Cc1ccc(C(=O)N(c2ccccc2)C2CC(C)N(C(=O)c3ccco3)c3ccccc32)cc1 (centres undefined) | 14.3% | -1.4%
CC(C)(C)c1ccc(/C=N/NC(=S)NCc2ccccc2)cc1 | ? | -5.0%
O=C(O)CSCCc1ccccc1 | 9.6% | 2.6%
SMILES | Cruzain noTriton | Cruzain Triton
C=C(C)C1CC[C@]2(CO)CC[C@@]3(C)[C@H](CCC4[C@@]5(C)CCC(O)C(C)(C)C5CC[C@@]43C)C12 (some centres undefined) | -9.1% | 5.0%
Cc1ccc(C2Nc3cccc4cccc(c34)N2)s1 | 20µM* | -8.4%
COC(=O)c1ccc(Oc2coc3cc(OCc4ccc([N+](=O)[O-])cc4)ccc3c2=O)cc1 | 10µM* | -5.2%
COc1ccc2c(c1)-c1nc(NC(=O)c3ccc(C)cc3)sc1CC2 | ? | -4.1%
COCCn1c(=O)c(-c2ccc(Cl)cc2)nc2cnc(Nc3ccccc3)nc21 | 3.4% | -0.1%
COC(=O)c1sc(N)c(C(=O)OC)c1COC(=O)[C@@H](NS(=O)(=O)c1cccc(Cl)c1)C(C)C | 10.4% | -7.6%
COc1ccc(Cl)cc1NC(=O)c1cc2c(s1)-c1ccccc1OC2 | -1.4% | -2.6%
CCOC(=O)c1cc(-c2ccccc2)sc1NC(=O)CN1C(=O)NC(CC)(c2ccc(F)cc2)C1=O (centres undefined) | 10µM* | 1.0%
COC(=O)COc1ccc2oc(-c3ccc(OC)cc3)cc(=O)c2c1 | -8.0% | -1.2%
Cc1occc1C(=O)N/N=C/C1=C(N2CCOCC2)C(=C\c2ccc(Cl)cc2Cl)/CC1 | 25.1µM* | -5.0%
Cc1ccc(C)c(-c2nc3ccc(N)cc3[nH]2)c1 | ? | -1.3%
Cc1cc(N)c2ccccc2[n+]1CCCCCCCCCC[n+]1c(C)cc(N)c2ccccc21 | ? | 12.6µM*!
O=C(CCc1ccccc1)NC(NC(=S)Nc1cccc(Cl)c1)C(Cl)(Cl)Cl (centres undefined) | 7.94µM* | -0.9%
COc1cc2c(cc1NC(=O)C(C)OC(=O)/C=C/c1ccc(OC(F)F)cc1)oc1ccccc12 (centres undefined) | 31.6µM* | -0.2%
CN(C)c1ccc(/C=N/N=C2/NC(=O)/C(=C/c3ccc([N+](=O)[O-])cc3)S2)cc1 | 6.31µM* | -12.8%
